Screens deposited in PubChem BioAssay by National Center for Advancing Translational Sciences (NCATS).
D2 ag-1 = human D2 receptor agonism in beta-arrestin assay; P14416; DiscoveRx PathHunter D2 beta-arrestin, luminescence, 90 min; 100% = 57 uM dopamine signal; activation, % (concentration not given with the values); 360,000 compounds, 0.084% hits; in the data active = activation above about 40%
Target sequence (P14416 whole entry, looked up): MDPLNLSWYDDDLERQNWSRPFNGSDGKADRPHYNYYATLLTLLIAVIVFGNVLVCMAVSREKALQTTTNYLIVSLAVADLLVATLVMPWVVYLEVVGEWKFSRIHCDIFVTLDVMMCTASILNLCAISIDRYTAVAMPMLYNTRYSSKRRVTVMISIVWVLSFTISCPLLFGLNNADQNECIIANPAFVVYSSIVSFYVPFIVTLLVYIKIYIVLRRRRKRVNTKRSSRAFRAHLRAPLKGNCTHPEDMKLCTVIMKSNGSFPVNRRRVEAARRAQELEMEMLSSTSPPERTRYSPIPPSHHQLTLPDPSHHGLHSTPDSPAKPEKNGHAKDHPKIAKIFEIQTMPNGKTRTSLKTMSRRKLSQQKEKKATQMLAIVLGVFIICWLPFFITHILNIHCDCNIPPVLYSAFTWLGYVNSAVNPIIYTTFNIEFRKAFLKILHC
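DiscoveRx PathHunter D2 beta-arrestin cells (2,100/well) attached overnight, then compound-stimulated 90 min at 37 C in HBSS/10 mM HEPES/0.1% Tween-20 buffer; beta-galactosidase complementation read by luminescence after 1 h at ambient temperature. Dopamine 57 uM final (EC100) as control.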
D2 PAM-1 = positively modulates the human D2 dopamine receptor allosterically. HEK293 T-REx D2, calcium flux, EC20 dopamine potentiation. potentiation, % at 10 µM. 340,000 compounds, 0.34% hits. P14416;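 active = potentiation over 3 SD above the plate norm, cut at about 30% in these data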
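Potentiation of an EC20 dopamine calcium response is measured in a force-coupled, tetracycline-inducible Hek293 Trex D2 line. Compound-only kinetic reads over 180 s flag agonists before dopamine addition.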
D2 antagonist = antagonizes the human D2 dopamine receptor. P14416. HEK293 TREx D2 cells, calcium flux, dopamine EC80. inhibition, % at 10 µM. 340,000 compounds, 2% hits. AID 485344; in the data active = inhibition above about 30%; inactive = below that, where a call was filed
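Dopamine at EC80 is the agonist stimulus; test compounds precede it by 180 s. Calcium flux read kinetically in a force-coupled, inducible HEK293 T-REx D2 cell line.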
D2 PAM-2 = positive allosteric modulators of human D2 dopamine receptor. P14416. DiscoveRx D2 beta-arrestin cells, luminescence, 90 min; 100% = 57 uM dopamine signal. potentiation, % (test concentration not listed). 360,000 compounds, 0.23% hits; in the data active = potentiation above about 50%
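D2 cells co-treated with compound plus 50 nM dopamine (EC20) for 90 min at 37 deg C to detect potentiation. Beta-arrestin recruitment was read as enzyme-fragment luminescence after 1 h at ambient temperature. Full response was set by 57 uM dopamine.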
D2 ag-2 = agonists of human D2 dopamine receptor. 340,000 compounds, 0.53% hits. AID 485358. activation, % at 2 µM. HEK293 T-REx D2 cells, calcium flux agonist mode;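 active = activation over 3 SD above normal in the single-dose calcium agonist read, cut at about 30% in these data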
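Tetracycline-induced HEK293 T-REx cells with force-coupled D2 receptor, plated overnight at 30 C, loaded with no-wash calcium dye. After a 10 s baseline, compound was pin-added and calcium flux read kinetically for 180 s; calcium rises flagged agonists.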
Large screens that a line does not name were inactive. Most compounds without a hit are left out; they make up all but 2.4% or so of the library.

Cc1ccc(C)c(N2CCN(CCCNC(=O)Cn3cc4c(n3)CCCCC4)CC2)c1	D2 antagonist 65
O=C(c1ccc(Cn2c(=S)[nH]c3ccccc3c2=O)cc1)N1CCN(c2ccccn2)CC1	D2 antagonist 33
CCc1ccc2c(c1)c(=O)c(S(=O)(=O)c1ccccc1)cn2CC(=O)Nc1ccc(OC)cc1	none (no result: D2 ag-1, D2 antagonist, D2 PAM-2)
Cc1ccc(NC(=O)CS(=O)CC(=O)N(CC(=O)NC2CCCC2)c2cccc(C)c2C)cc1 (stereo not drawn)	D2 antagonist 55.4
CN1C(=O)c2ccc(NC(=O)c3c(C(=O)O)cccc3[N+](=O)[O-])cc2C1=O	D2 antagonist 34
CCOC(=O)N1CCN(C(=O)c2ccc(Cn3c(=S)[nH]c4cc(OCC)c(OCC)cc4c3=O)cc2)CC1	none
Cc1ccc(NC(=S)NC2CCN(Cc3ccccc3)CC2)cc1C	D2 antagonist 78, D2 PAM-2 inconclusive
COc1ccc([N+](=O)[O-])cc1NC(=O)Cn1ccsc1=N	D2 antagonist 30.8
CC(=O)Nc1ccc(NCc2nnc3n2CCCCC3)cc1	none (no result: D2 ag-1, D2 antagonist, D2 PAM-2, D2 ag-2)
COc1ccccc1OCC(=O)Nc1ccc2c(c1)OCO2	D2 antagonist 32.3
O=C(N(Cc1ccccc1)c1ccccn1)C12CC3CC(CC(C3)C1)C2	none
COc1cc(NC(=O)C(Cc2ccccc2)NS(=O)(=O)c2cccs2)cc(OC)c1 (stereo not drawn)	none (no result: D2 ag-1, D2 antagonist, D2 PAM-2)
COC(=O)c1c(-c2cccs2)csc1NC(=O)CN1CCOCC1	D2 PAM-1 33.0
CCC1CCCCN1C(=O)N[C@@H](CCSC)C(=O)OC (stereo partly drawn)	D2 antagonist 36.7
Cc1ccc(NC(=O)COc2cccc3c2OC(C)(C)C3)c(O)c1	D2 antagonist 30
COC(=O)c1c(-c2cccs2)csc1NC(=O)c1ccc(C)cc1	none (no result: D2 ag-1, D2 antagonist, D2 PAM-2)
O=C(O)c1cc(NS(=O)(=O)c2ccc3ccccc3c2)ccc1O	none
COc1ccccc1CNC(=O)CCn1nc(C)c2c(C)n(-c3ccccc3)nc2c1=O	none (no result: D2 ag-1, D2 antagonist, D2 PAM-2)
Cc1cc(NC(=O)Cn2ccsc2=N)c([N+](=O)[O-])cc1C	none
COc1ccc(OC)c(C2C3CN(C(C)C)CC=C3C(C#N)=C(N)C2(C#N)C#N)c1 (stereo not drawn)	none
O=C(CSc1ncc(S(=O)(=O)c2ccc(Cl)cc2)c(=O)[nH]1)Nc1ccc2c(c1)OCCO2	none (no result: D2 ag-1, D2 antagonist, D2 PAM-2)
CCOC(=O)C(Cc1cc(C(C)=O)ccc1OC(C)C)C(=O)OCC	D2 antagonist 54
Cc1coc2c(C)c3oc(=O)c(CCC(=O)N4CCC(C(=O)NCCCC(=O)O)(c5ccccc5)CC4)c(C)c3cc12	D2 PAM-1 41.4
CS(=O)(=O)N1N=C(c2cccs2)CC1c1ccccc1 (stereo not drawn)	D2 antagonist 31.8
O=c1c2nnn(-c3cccc(F)c3)c2ncn1Cc1ccccn1	D2 antagonist 33.9
CC(C)CC(=O)Nc1ccc(C(=O)CN2CCN(c3ccc(O)cc3)CC2)cc1	D2 PAM-1 30.8
COc1ccc2ccccc2c1CNC(=O)CC1C(=O)NCCN1CC(C)(C)C (stereo not drawn)	none (no result: D2 PAM-1, D2 antagonist, D2 ag-2)
OC1(c2ccc3c(c2)OCO3)CCN(Cc2ccc(F)cc2)CC1	D2 antagonist 73.0
O=C(CCC1N=C2c3ccccc3N=C(SCC(=O)Nc3cccc(Cl)c3)N2C1=O)NCc1ccco1 (stereo not drawn)	none (no result: D2 ag-1, D2 antagonist, D2 PAM-2, D2 ag-2)
COc1cc(NC(=O)Nc2nc(C(N)C3CCCCC3)cs2)cc(OC)c1OC (stereo not drawn)	D2 ag-1 109, D2 PAM-2 inconclusive (no result: D2 PAM-1, D2 antagonist, D2 ag-2)
O=C(NCc1cc(Br)cc(Br)c1OC(=O)c1ccccc1[N+](=O)[O-])c1ccccc1	none
C=CCNC(=S)NCC	none
O=C(C1CCCO1)N1CCN(C(=S)Nc2ccc(F)cc2)CC1 (stereo not drawn)	D2 antagonist 41
COc1cc(S(=O)(=O)N2CCCCC2)ccc1NC(=O)c1ccncc1	D2 antagonist 37.4
Cc1ccc(C(=O)Nc2cccc(C(F)(F)F)c2)cc1Nc1cncnc1	D2 antagonist 33
CN1CCC(=C2c3ccccc3CC(=O)c3sccc32)CC1	none
O=C(c1ccc2c(c1)OCO2)N1CCC2(CC1)Oc1ccc(Cl)cc1C(=O)C21CC(c2ccccc2)=NO1 (stereo not drawn)	D2 antagonist 42
S=C(Nc1ccccc1Cl)NC1CCC(NC(=S)Nc2ccccc2Cl)CC1 (stereo not drawn)	none (no result: D2 antagonist, D2 ag-2)
